These results are taken from PubChem BioAssay (NCI).

Each structure is given as a SMILES string. Compounds without any hit were thinned out: in the full panel of roughly 79,000, 15% have a hit. Unmarked numbers belong to inactive results. Calls of active or inactive are those of the source. Rule as the data show it: active = growth inhibition above about 70%; inactive = the rest.

Assay [1] can be described thus: NCI Yeast Anticancer Drug Screen. Data for the rad50 strain (AID 155).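 Also: 0% = growth of vehicle-only cultures of the same strain.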 As to conditions: S. cerevisiae rad50 strain growth inhibition, stronger effect = higher value. The procedure, abridged:
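Growth of the mutant yeast was measured after compound exposure and referenced to vehicle-treated cultures.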

Assay [2] is described as follows: NCI Yeast Anticancer Drug Screen. Data for the mec2-1 strain (AID 157). As to conditions: S. cerevisiae mec2-1 strain, stronger effect = higher value. The procedure, abridged: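 Yeast mec2-1 mutant treated with compound. Readout: growth inhibition vs vehicle controls.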
Assay [3] can be described thus: NCI Yeast Anticancer Drug Screen. Data for the sgs1 mgt1 strain (AID 161).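 Also: 0% = growth of cultures given vehicle only.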 As to conditions: S. cerevisiae sgs1 mgt1 strain, stronger effect = higher value. The procedure, abridged: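 Genetically altered yeast, compound exposure, growth inhibition relative to vehicle.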
Assay [4] can be described thus: NCI Yeast Anticancer Drug Screen. Data for the cln2 rad14 strain (AID 165).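 Also: 0% = growth equal to vehicle treated cultures.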 As to conditions: S. cerevisiae cln2 rad14 strain, stronger effect = higher value. The procedure, abridged: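 cln2 rad14 yeast strain; compound exposure; growth inhibition read vs vehicle controls.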
Assay [5] can be described thus: NCI Yeast Anticancer Drug Screen. Data for the bub3 strain (AID 167). As to conditions: S. cerevisiae bub3 mutant strain, stronger effect = higher value. The procedure, abridged:
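Whole-cell yeast assay. The mutant strain was incubated with compounds, and growth inhibition was determined by comparison with vehicle-treated cells.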

Assay [6] in a line: NCI Yeast Anticancer Drug Screen. Data for the mlh1 rad18 strain (AID 175). As to conditions: S. cerevisiae mlh1 rad18 strain growth inhibition, stronger effect = higher value. The procedure, abridged:
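Yeast w/ defined DNA-repair lesions; compound exposure; growth vs vehicle controls → % inhibition.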

[7] abbreviates: at 5.0 µM (retest, dose inferred, filed as 0.5).
[8] abbreviates: at 50.0 µM (retest, dose inferred, filed as 5.0).

With `Cc1ccccc1-n1c(N)c(-c2nc3ccccc3[nH]2)sc1=S`, the growth inhibition in assay [1] (setting [7]) is 36%; in assay [1] (setting [8]), 45%; in assay [1] (at 50.0 µM), 81.2% (active); in assay [2] (setting [7]), 22%; in assay [2] (setting [8]), 50%; in assay [2] (at 50.0 µM), 70.7% (active). Also, the growth inhibition in assay [3] (setting [7]) is 42%; in assay [3] (setting [8]) it was 57%; in assay [3] (at 50.0 µM) it was 68.2%; in assay [4] (setting [7]) it was 37%; in assay [4] (setting [8]) it was 44%; in assay [4] (at 50.0 µM), 70.4% (active). In addition, the growth inhibition is 41% in assay [5] (setting [7]); 55% in assay [5] (setting [8]); 83.1% (active) in assay [5] (at 50.0 µM); 42% in assay [6] (setting [7]); 61% in assay [6] (setting [8]); 80.2% (active) in assay [6] (at 50.0 µM).

As for `COc1cc(OC)c(/C=C\c2ccnc3ccccc23)c(OC)c1`, the growth inhibition in assay [1] (setting [7]) is 35%; in assay [1] (setting [8]) it was 91% (active); in assay [1] (at 50.0 µM), 81.6% (active); in assay [2] (setting [7]), 32%; in assay [2] (setting [8]), 93% (active); in assay [2] (at 50.0 µM), 86.3% (active). For the same compound, the growth inhibition was 26% in assay [3] (setting [7]); 96% (active) in assay [3] (setting [8]); 84.7% (active) in assay [3] (at 50.0 µM); 22% in assay [5] (setting [7]); 98% (active) in assay [5] (setting [8]); 35% in assay [5] (at 50.0 µM). The growth inhibition in assay [6] (setting [7]) is 41%; in assay [6] (setting [8]), 91% (active); in assay [6] (at 50.0 µM), -2.05%.

`O=[N+]([O-])c1ccc(C2=Nn3c(nnc3-c3ccc(Cl)cc3)SC2)o1`: the growth inhibition is 19% in assay [1] (setting [7]); 83% (active) in assay [1] (setting [8]); 66.5% in assay [1] (at 50.0 µM); 10% in assay [2] (setting [7]); 44% in assay [2] (setting [8]); 37.7% in assay [2] (at 50.0 µM). The growth inhibition in assay [3] (setting [7]) was 29%; in assay [3] (setting [8]), 73% (active); in assay [3] (at 50.0 µM) it was 62.1%; in assay [4] (setting [7]), -2%; in assay [4] (setting [8]) it was 94% (active); in assay [4] (at 50.0 µM), 65.5%. Further, the values for the growth inhibition in assay [6] (setting [7]), in assay [6] (setting [8]) and in assay [6] (at 50.0 µM) were 30%, 91% (active) and 79.3% (active), respectively.

Consider `CC(C)Cn1cnc2c(SCc3cccc(F)c3)nc(N)nc21`, for which the growth inhibition in assay [1] (setting [7]) was 0%; in assay [1] (setting [8]) it was 27%; in assay [1] (at 50.0 µM), -10.4%; in assay [2] (setting [7]), -1%; in assay [2] (setting [8]) it was 12%; in assay [2] (at 50.0 µM), 8.05%. Also, the growth inhibition in assay [3] (setting [7]) is 2%; in assay [3] (setting [8]), 31%; in assay [3] (at 50.0 µM), 67.8%; in assay [4] (setting [7]), -5%; in assay [4] (setting [8]), 54%; in assay [4] (at 50.0 µM) it was -10.2%. Further, the growth inhibition in assay [5] (setting [7]) is 2%; in assay [5] (setting [8]), 35%; in assay [5] (at 50.0 µM) it was 73.3% (active); in assay [6] (setting [7]), 0%; in assay [6] (setting [8]), 45%; in assay [6] (at 50.0 µM), 37%.

As to `N#Cc1c([N+](=O)[O-])cc(C(F)(F)F)cc1[N+](=O)[O-]`, the growth inhibition was 92% (active) in assay [1] (setting [7]); 99% (active) in assay [1] (setting [8]); 99.5% (active) in assay [1] (at 50.0 µM); 63% in assay [2] (setting [7]); 100% (active) in assay [2] (setting [8]); 99.6% (active) in assay [2] (at 50.0 µM). The growth inhibition in assay [3] (setting [7]) was 68%; in assay [3] (setting [8]) it was 100% (active); in assay [3] (at 50.0 µM) it was 99.5% (active); in assay [4] (setting [7]), 82% (active); in assay [4] (setting [8]) it was 99% (active); in assay [4] (at 50.0 µM), 99.2% (active). For the same compound, the growth inhibition was 92% (active) in assay [6] (setting [7]), 99% (active) in assay [6] (setting [8]) and 99.3% (active) in assay [6] (at 50.0 µM).

On to `CC(O)(c1ccccc1)c1ccccc1S(=O)(=O)Nc1ccccc1` (configuration not stated), for which the growth inhibition in assay [1] (setting [7]) was -7%; in assay [1] (setting [8]), 99% (active); in assay [1] (at 50.0 µM), 99.2% (active); in assay [2] (setting [7]), 6%; in assay [2] (setting [8]), 91% (active); in assay [2] (at 50.0 µM), 98.8% (active). Further, the growth inhibition in assay [3] (setting [7]) is -4%; in assay [3] (setting [8]), 99% (active); in assay [3] (at 50.0 µM), 98.5% (active); in assay [4] (setting [7]), 12%; in assay [4] (setting [8]), 33%; in assay [4] (at 50.0 µM), 98.5% (active). Also, the growth inhibition in assay [5] (setting [7]) was -5%; in assay [5] (setting [8]), 46%; in assay [5] (at 50.0 µM), 98.9% (active); in assay [6] (setting [7]) it was -2%; in assay [6] (setting [8]), 98% (active); in assay [6] (at 50.0 µM), 98.4% (active).

Regarding `CC1(C)OC2C(CO)OC(n3ncc(=S)[nH]c3=O)C2O1` (configuration not stated), the growth inhibition in assay [1] (setting [7]) was -4%; in assay [1] (setting [8]), 28%; in assay [1] (at 50.0 µM) it was -10.5%; in assay [2] (setting [7]), -8%; in assay [2] (setting [8]), 6%; in assay [2] (at 50.0 µM), 10.7%. Besides, the growth inhibition in assay [3] (setting [7]) was 4%; in assay [3] (setting [8]), 45%; in assay [3] (at 50.0 µM), -1.45%; in assay [4] (setting [7]) it was -1%; in assay [4] (setting [8]) it was 45%; in assay [4] (at 50.0 µM) it was -1.95%. Further, the growth inhibition in assay [6] (setting [7]) is -1%; in assay [6] (setting [8]) it was 30%; in assay [6] (at 50.0 µM), -24.9%.

For the compound `Cc1nn(C)c2ccc3ccccc3c(=O)c12`, the growth inhibition is 9% in assay [1] (setting [7]); 66% in assay [1] (setting [8]); 88.5% (active) in assay [1] (at 50.0 µM); -1% in assay [2] (setting [7]); 44% in assay [2] (setting [8]); 45% in assay [2] (at 50.0 µM). For the same compound, the growth inhibition in assay [3] (setting [7]) is 2%; in assay [3] (setting [8]), 50%; in assay [3] (at 50.0 µM) it was 42.6%; in assay [4] (setting [7]), 18%; in assay [4] (setting [8]), 47%; in assay [4] (at 50.0 µM), 29.4%. For the same compound, the growth inhibition in assay [5] (setting [7]) is -6%; in assay [5] (setting [8]) it was 26%; in assay [5] (at 50.0 µM), 32.6%; in assay [6] (setting [7]), 11%; in assay [6] (setting [8]), 81% (active); in assay [6] (at 50.0 µM), 76% (active).

Turning to `Cc1cc(NC(=S)SCc2ccc3c(c2)OCO3)ccc1Br`, the growth inhibition in assay [2] (setting [7]) was 28%; in assay [2] (setting [8]) it was 98% (active); in assay [2] (at 50.0 µM) it was 91.6% (active); in assay [3] (setting [7]), 54%; in assay [3] (setting [8]) it was 98% (active); in assay [3] (at 50.0 µM), 91.2% (active). The growth inhibition in assay [4] (setting [7]) was 40%; in assay [4] (setting [8]) it was 99% (active); in assay [4] (at 50.0 µM), 87.2% (active); in assay [5] (setting [7]), 49%; in assay [5] (setting [8]), 98% (active); in assay [5] (at 50.0 µM), 91.2% (active). Besides, the figures for the growth inhibition in assay [6] (setting [7]), in assay [6] (setting [8]) and in assay [6] (at 50.0 µM) were 34%, 98% (active) and 89.7% (active), respectively.

`O=C1OC(=O)c2ccc(S)c3cccc1c23`: the growth inhibition in assay [1] (setting [7]) is -35%; in assay [1] (setting [8]) it was 95% (active); in assay [1] (at 50.0 µM), 81.8% (active); in assay [3] (setting [7]), -53%; in assay [3] (setting [8]) it was 86% (active); in assay [3] (at 50.0 µM) it was 38.6%. The growth inhibition in assay [4] (setting [7]) was -42%; in assay [4] (setting [8]), 68%; in assay [4] (at 50.0 µM), 36.7%; in assay [5] (setting [7]), -32%; in assay [5] (setting [8]) it was 90% (active); in assay [5] (at 50.0 µM) it was 88.8% (active). In addition, the growth inhibition in assay [6] (setting [7]) is -80%; in assay [6] (setting [8]) it was 95% (active); in assay [6] (at 50.0 µM), 76% (active).
